Compound activity deposited in PubChem by National Center for Advancing Translational Sciences (NCATS).
A selection: hits, their analogues and other compounds. The true share with any hit is near 0.71%.
ERG Ets-DNA blk – qHTS for Small Molecule Inhibitors of the ERG Ets/DNA interaction | actives 0.028% (n = 370,000) | fluorescence polarization, His-ERG Ets domain / labelled DNA | Transcriptional regulator ERG (Homo sapiens), P11308 | Potency, µM (series often up to 76.9 µM), inactives show top-dose FP activity, negative = inhibition, usual class: inhibitors; active means well fitted inhibition curve with a large enough effect in the polarisation, with a control signal flat; inconclusive means small, poorly fitted or top-dose-only effect, or effect the other way, or a change in a side signal; inactive means no such curve, though single readings can be large or run the other way; the % refers to the polarisation;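 further: polarization taken with two DNA probes labelled with fluorescein and Texas red; % of control where 0% means no effect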
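His-tagged ERG Ets domain (1 uM in the protein solution; 300mM KCl, 50mM Tris-HCl, 1mM EDTA, 1mM DTT, pH 7.5) received compound, then a probe mix of 5 nM fluorescein-DNA and 100nM Texas-615-DNA. Fluorescence polarization was read for both dyes.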
TR SRC2 fluor cs – Total Fluorescence Counterscreen for Inhibitors of the Interaction of Thyroid Hormone Receptor and Steroid Receptor Coregulator 2. TRb/SRC2 Texas Red total fluorescence interference. Potency, µM (doses to about 106 µM), for the others: at the highest dose fluorescence change, negative = quenching. actives 0.29% (n = 280,000). AID 1479, 2009; active means well fitted curve in either direction with a large enough effect; inconclusive means small, poorly fitted or top-dose-only effect; further: on the % scale 0 is the no-effect control and ±100 the full control effect
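Human TRβ ligand-binding domain (0.6 uM) and Texas Red SRC2 peptide (20 nM) in Tris buffer with 1 uM T3 and 5% DMSO were incubated with pinned compound for 5 hr at ambient temperature. Total fluorescence was computed as S + 2P (555/632 nm).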
GoLoco inh red – qHTS Assay for Inhibitors of RGS12 GoLoco Motif Activity (Red Fluorophore) | Gai1:RGS12 GoLoco peptide FP, rhodamine, 10 min | Potency, µM (highest dose often 61.6 µM), without a hit: at the highest dose activity, negative = inhibition, usual class: inhibitors | actives 0.44% (n = 230,000) | AID 880, 2007; active means well fitted inhibition curve with a large enough effect, not every such curve was filed as active; inactive means no such curve, though single readings can be large or run the other way; further: on the % scale 0 is the no-effect control and ±100 the full control effect; nearly all actives have a fitted effect of over 30% in size
BLM helicase inh – qHTS Assay for Inhibitors of Bloom's syndrome helicase (BLM) | RecQ-like DNA helicase BLM (Homo sapiens), P54132 | recombinant BLM DNA unwinding, fluorescence dequenching | Potency, µM (titrated, usually from 56.1 µM), without a hit: top-dose activity change, negative = inhibition, hits mostly inhibitors | actives 0.2% (n = 350,000);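 further: plate controls were vehicle for no effect and no enzyme for full effect; nearly all actives have a fitted effect of over 35% in size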
Target sequence (P54132 whole entry, looked up): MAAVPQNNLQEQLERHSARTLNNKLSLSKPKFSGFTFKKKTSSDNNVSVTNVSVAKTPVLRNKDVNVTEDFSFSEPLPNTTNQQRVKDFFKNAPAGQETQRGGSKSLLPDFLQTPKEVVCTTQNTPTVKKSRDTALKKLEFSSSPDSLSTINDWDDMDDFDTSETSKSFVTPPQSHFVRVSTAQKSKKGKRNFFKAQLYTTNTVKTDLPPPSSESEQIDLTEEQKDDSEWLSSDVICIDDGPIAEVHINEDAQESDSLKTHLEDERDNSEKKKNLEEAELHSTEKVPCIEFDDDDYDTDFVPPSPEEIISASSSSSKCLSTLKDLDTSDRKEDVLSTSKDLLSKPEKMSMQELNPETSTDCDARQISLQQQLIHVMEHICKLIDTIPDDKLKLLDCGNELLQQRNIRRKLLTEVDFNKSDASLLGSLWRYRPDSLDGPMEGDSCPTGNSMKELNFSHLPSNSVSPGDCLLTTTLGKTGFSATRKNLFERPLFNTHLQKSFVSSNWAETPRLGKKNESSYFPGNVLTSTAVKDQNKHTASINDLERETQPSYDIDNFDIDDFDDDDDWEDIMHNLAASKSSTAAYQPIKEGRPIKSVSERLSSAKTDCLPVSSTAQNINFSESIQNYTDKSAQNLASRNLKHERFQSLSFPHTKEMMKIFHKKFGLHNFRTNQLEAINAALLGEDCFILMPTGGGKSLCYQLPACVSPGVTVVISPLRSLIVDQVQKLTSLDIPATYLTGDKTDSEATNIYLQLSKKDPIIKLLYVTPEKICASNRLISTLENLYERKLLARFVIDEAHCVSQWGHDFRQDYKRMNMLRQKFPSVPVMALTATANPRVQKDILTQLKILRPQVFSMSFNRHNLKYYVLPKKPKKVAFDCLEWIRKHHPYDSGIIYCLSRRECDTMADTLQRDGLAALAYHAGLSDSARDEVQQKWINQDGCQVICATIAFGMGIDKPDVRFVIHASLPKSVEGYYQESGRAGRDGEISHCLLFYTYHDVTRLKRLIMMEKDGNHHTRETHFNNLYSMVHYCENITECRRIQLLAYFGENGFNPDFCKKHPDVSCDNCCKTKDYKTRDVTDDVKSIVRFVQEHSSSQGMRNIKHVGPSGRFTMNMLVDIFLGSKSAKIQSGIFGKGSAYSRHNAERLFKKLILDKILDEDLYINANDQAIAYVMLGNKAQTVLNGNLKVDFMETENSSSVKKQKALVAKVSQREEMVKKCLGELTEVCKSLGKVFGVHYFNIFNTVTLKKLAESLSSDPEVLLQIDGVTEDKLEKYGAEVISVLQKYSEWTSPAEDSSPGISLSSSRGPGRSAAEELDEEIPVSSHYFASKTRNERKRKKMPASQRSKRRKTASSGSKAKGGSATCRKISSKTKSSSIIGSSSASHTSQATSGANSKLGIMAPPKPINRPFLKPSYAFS
TRb-SRC2 inh – qHTS for Inhibitors of the Interaction of Thyroid Hormone Receptor and Steroid Receptor Coregulator 2. Thyroid hormone receptor beta (Homo sapiens), P10828. actives 0.065% (n = 280,000). AID 1469, 2008. TRbeta-SRC2 peptide binding, fluorescence polarization; receptor liganded with 1 µM T3. Potency, µM (series often up to 106 µM), for the others: top-dose activity change, negative = inhibition, hits mostly inhibitors;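 further: plate controls were bound peptide for no effect and peptide without receptor for full effect; nearly all actives have a fitted effect of over 50% in size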
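Fluorescence polarization of 20 nM Texas Red SRC2 peptide with 0.6 uM human TRb ligand-binding domain, in Tris buffer with 1uM T3 and 5% DMSO. Incubated 5 hr ambient; normalized to unbound and bound controls.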
RECQ1 inh-1 – qHTS Assay for Inhibitors of RecQ-Like Dna Helicase 1 (RECQ1). Potency, µM (top dose mostly 57.3 µM), for inactives: at the highest dose activity, negative = inhibition, most hits filed as inhibitors. AID 2549, 2010. actives 0.54% (n = 240,000). RECQ1 DNA unwinding, red fluorescence kinetic read. ATP-dependent DNA helicase Q1 (Homo sapiens), P46063;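 further: plate controls were vehicle for no effect and no enzyme for full effect; nearly all actives have a fitted effect of over 30% in size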
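50 nM RECQ1T1 preincubated 15 min with compound in Tris pH 8.0 buffer with MgCl2, DTT, Tween-20 and 2.5 ug/ml poly(dI-dC); started with 200 nM TAMRA/BHQ-2 forked duplex and 2 mM ATP. Unwinding read as fluorescence (525/598 nm), two reads 2 h apart.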
RECQ1 inh-2 – Confirmation qHTS Assay for Inhibitors of RecQ-Like Dna Helicase 1 (RECQ1) - Round 2 Cherry Picks; shares compounds with RECQ1 inh-1; recombinant RECQ1 DNA unwinding, red fluorescence; Potency, µM (series often up to 119 µM), for the others: at the top dose activity, negative = inhibition, hits mostly inhibitors; actives 15% (n = 1,100); AID 504841, 2011; further: on the % scale 0 is the no-effect control and ±100 the full control effect; nearly all actives have a fitted effect of over 50% in size
Numbers without * were called inactive; [ ] = dose if it differs, or a comment. Unless noted, the call rests on the fitted dose curve; in most records, active means well fitted curve in the direction sought with a large enough effect; inconclusive means small, poorly fitted or top-dose-only effect, or another doubt; inactive means no such curve, though single readings can be large; an effect the other way counts as inactive or inconclusive. Potency means the concentration at half of the fitted maximal effect.

CN1CCN(c2ccc(F)cc2N)CC1 was read as ERG Ets-DNA blk 1.5%, TR SRC2 fluor cs -1.9%, GoLoco inh red 15.0%, BLM helicase inh -3.7%, TRb-SRC2 inh -4.5% and RECQ1 inh-1 -10.9%.
For CC(C)(C)N(NC(=O)c1ccc(Cl)cc1)C(=O)c1ccccc1 the results were TR SRC2 fluor cs 3.7%[201 µM] and TRb-SRC2 inh -2.8%[201 µM].
`[CH3][Sn]([CH3])([Cl])[Cl]` gave TR SRC2 fluor cs -2.0%[201 µM] and TRb-SRC2 inh 2.1%[201 µM].
Screening O=c1[nH]c(=O)n(CCC2=CCCCC2)c(O)c1C=NCCCn1ccnc1 returned ERG Ets-DNA blk 5.6%, TR SRC2 fluor cs -1.3%, GoLoco inh red -0.9%, BLM helicase inh -1.4%, TRb-SRC2 inh -17.4% and RECQ1 inh-1 -7.6%.
`O=c1[nH]c(=S)n(Cc2ccco2)c(O)c1C=NCc1cccs1` gave ERG Ets-DNA blk 5.4%, TR SRC2 fluor cs -20.7%, GoLoco inh red 16.5%, BLM helicase inh 6.1%, TRb-SRC2 inh -2.2%, RECQ1 inh-1 inconclusive and RECQ1 inh-2 -26.4%.
`COc1cccc(CNC(=O)CSc2ccc(-c3ccco3)nn2)c1` gave ERG Ets-DNA blk -0.8%, TR SRC2 fluor cs -3.5%, GoLoco inh red 3.6%, BLM helicase inh -19.6%, TRb-SRC2 inh -2.5%, RECQ1 inh-1 inconclusive and RECQ1 inh-2 -14.0%.
`CC(C)CCNC(=O)c1c(N)n(Cc2ccc3c(c2)OCO3)c2nc3ccccc3nc12` gave ERG Ets-DNA blk -24.7%, TR SRC2 fluor cs 0.0%, GoLoco inh red 8.1%, BLM helicase inh -26.8%, TRb-SRC2 inh inconclusive, RECQ1 inh-1 inconclusive and RECQ1 inh-2 -17.8%.
`COc1ccc(/C(=C/C(=O)N2CCOCC2)c2ccc(Cl)cc2)cc1OC` gave TR SRC2 fluor cs -1.4%[201 µM] and TRb-SRC2 inh -4.0%[201 µM].
Screening O=c1[nH]c(=S)n(CCC2=CCCCC2)c(O)c1C=NCCCn1ccnc1 returned ERG Ets-DNA blk 6.7%, TR SRC2 fluor cs 5.7%, GoLoco inh red 171.4%, BLM helicase inh -8.3%, TRb-SRC2 inh 1.9%, RECQ1 inh-1 inconclusive and RECQ1 inh-2 -18.6%.
For CS(=O)(=O)c1cc(C(F)(F)F)ccc1C(=O)c1cnoc1C1CC1 the results were TR SRC2 fluor cs -12.6%[201 µM] and TRb-SRC2 inh 0.6%[201 µM].
`O=C(NC(=O)c1c(F)cccc1F)Nc1ccc(OC(F)(F)C(F)OC(F)(F)F)c(Cl)c1` (stereo not drawn) gave TR SRC2 fluor cs 2.9%[201 µM] and TRb-SRC2 inh 0.3%[201 µM].
For COC[C@H]1OC(=O)c2coc3c2[C@@]1(C)C1=C(C3=O)[C@@H]2CCC(=O)[C@@]2(C)C[C@H]1OC(C)=O the results were ERG Ets-DNA blk inconclusive, TR SRC2 fluor cs 44.7µM*[fluorescent], GoLoco inh red -50.7%, TRb-SRC2 inh 35.5µM*, RECQ1 inh-1 35.5µM* and RECQ1 inh-2 5.2%.
Screening NC(=O)c1ccc(N=Cc2c(O)n(Cc3ccco3)c(=O)[nH]c2=O)cc1 returned ERG Ets-DNA blk 6.9%, TR SRC2 fluor cs -1.9%, GoLoco inh red 8.1%, BLM helicase inh inconclusive, TRb-SRC2 inh -3.5%, RECQ1 inh-1 inconclusive and RECQ1 inh-2 inconclusive.
